Measurements: the supplement of paper PMC12297408
Where a name gives a salt, the structure may show the parent alone. In all, about 1,300 compounds went through this assay and about 40 (3%) showed activity. Only a selection was taken, and actives are over-represented in it overall. Unmarked numbers belong to inactive results.

System: Plasmodium falciparum NF54/iGP1_RE9H ulg8 stage V gametocytes
Assay: gametocyte viability (luciferase signal relative to DMSO control) (% of DMSO control); higher = less gametocytocidal activity, active = 50 or less
Details: exposure time: 72 h
Method in brief: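 NF54/iGP1_RE9Hulg8 stage V gametocytes (day 12; ~2.5% gametocytemia, 3% hematocrit) were incubated with compounds at 10 µM or 1 µM final, in one well each, for 72 h at 37 °C in medium with 0.5% Albumax II. Luminescence after D-luciferin addition was read on an IVIS Lumina II. Viability refers to the mean of plate DMSO vehicle wells.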

Row | SMILES | gametocyte viability (concentration: 1 µM) | gametocyte viability (concentration: 10 µM)
1 | CCCCC(O)c1ccccc1 (configuration not stated) [Fenipentol] | 82 | 82.9
2 | C[C@H]1[C@H](NC(=O)/C(=N\OC(C)(C)C(=O)O)c2csc(N)n2)C(=O)N1S(=O)(=O)O [Aztreonam] | 96.9 | 96
3 | NC(=O)N/N=C/c1ccc([N+](=O)[O-])o1 [Nitrofural] | 90.1 | 89.1
4 | O=C(O)c1ccccc1C(=O)Nc1ccc(S(=O)(=O)Nc2nccs2)cc1 [Phthalylsulfathiazole] | 82.3 | 85.4
5 | CN(C)CCc1c[nH]c2ccc(Cn3cncn3)cc12 [Rizatriptan benzoate] | 84.2 | 84
6 | Cc1cc(N)c2ccccc2[n+]1CCCCCCCCCC[n+]1c(C)cc(N)c2ccccc21 [Dequalinium dichloride] | 83.5 | 36.1 (active)
7 | CCOC(=O)N1CCC(=C2c3ccc(Cl)cc3CCc3cccnc32)CC1 [Loratadine] | 86 | 87.7
8 | CC(Oc1c(Cl)cccc1Cl)C1=NCCN1 (configuration not stated) [Lofexidine] | 92.5 | 90.5
9 | Cc1c(F)c(N2CCNC(C)C2)cc2c1c(=O)c(C(=O)O)cn2C1CC1 (configuration not stated) [Grepafloxacin] | 93.9 | 95.3
10 | COC1=CC(=O)C[C@@H](C)[C@]12Oc1c(Cl)c(OC)cc(OC)c1C2=O [Griseofulvin] | 89.3 | 84.6
11 | COc1cc2ncnc(Nc3ccc(F)c(Cl)c3)c2cc1OCCCN1CCOCC1 [Gefitinib] | 95.8 | 85.9
12 | O=C1Cc2cc(CCN3CCN(c4nsc5ccccc45)CC3)c(Cl)cc2N1 [Ziprasidone  Hydrochloride] | 82.9 | 71.6
13 | CCC(=O)[C@@]1(C)[C@H](C)C[C@H]2[C@@H]3CCC4=CC(=O)C=C[C@]4(C)[C@H]3[C@@H](O)C[C@@]21C [Rimexolone] | 89.4 | 85.3
14 | N=c1nc(N2CCCCC2)cc(N)n1O [Minoxidil] | 102 | 96
15 | CCOC(=O)[C@H](CCc1ccccc1)N[C@@H](C)C(=O)N1CCC[C@H]1C(=O)O [Enalapril maleate] | 81.9 | 86.7
16 | Cc1ccc(S(=O)(=O)NC(=O)NN2CC3CCCC3C2)cc1 (configuration not stated) [Gliclazide] | 91.8 | 88.7
17 | C=CC1=C(C(=O)O)N2C(=O)[C@@H](NC(=O)/C(=N\O)c3csc(N)n3)[C@H]2SC1 [Cefdinir] | 80.8 | 83.8
18 | CN(N=O)C(=O)N[C@H]1C(O)O[C@H](CO)[C@@H](O)[C@@H]1O (mixture of isomers) [Streptozotocin] | 84.7 | 92.1

Row | SMILES | gametocyte viability (concentration: 1 µM) | gametocyte viability (concentration: 10 µM)
19 | COc1cc(C(=O)N2CCOCC2)cc(OC)c1OC [Trimetozine] | 81.7 | 80.2
20 | C=C(CC)C(=O)c1ccc(OCC(=O)O)c(Cl)c1Cl [Ethacrynic acid] | 90.4 | 92.5
21 | CN1CCN(CCCN2c3ccccc3Sc3ccc(Cl)cc32)CC1 [Prochlorperazine dimaleate] | 81.3 | 78.9
22 | CCC(C)(C)c1ccc(CC(C)CN2C[C@@H](C)O[C@@H](C)C2)cc1 (some centres not stated) [Amorolfine hydrochloride] | 79.2 | 71.3
23 | COCCCOc1ccnc(C[S+]([O-])c2nc3ccccc3[nH]2)c1C (configuration not stated) [Rabeprazole Sodium salt] | 83.8 | 80.3
24 | CC(C)NCC(O)c1ccc(NS(C)(=O)=O)cc1 (configuration not stated) [Sotalol hydrochloride] | 83.1 | 92.1
25 | Cc1cc(C2CCCCC2)n(O)c(=O)c1 [Ciclopirox ethanolamine] | 85.5 | 86.8
26 | c1ccc(CNc2ncnc3nc[nH]c23)cc1 [Aminopurine, 6-benzyl] | 69.7 | 43.9 (active)
27 | CNC1(C)C2CCC(C2)C1(C)C (stereo not drawn) [Mecamylamine hydrochloride] | 93.8 | 94.3
28 | CCN(CC)CCNC(C(=O)OCCC(C)C)c1ccccc1 (configuration not stated) [Camylofine chlorhydrate] | 79.9 | 85.5
29 | COc1cc2nc(N3CCN(C(=O)C4CCCO4)CC3)nc(N)c2cc1OC (configuration not stated) [Terazosin hydrochloride] | 96.5 | 92.6
30 | CN1CCN(CCCN2c3ccccc3Sc3ccc(C(F)(F)F)cc32)CC1 [Trifluoperazine dihydrochloride] | 82.8 | 46.8 (active)
31 | Cc1cccn2c(=O)c(-c3nnn[nH]3)cnc12 [Pemirolast potassium] | 80.6 | 84.7
32 | CC=C(C)C(=O)OC1C(OC(C)=O)C2(CO)C(O)CC3(C)C(=CCC4C5(C)CCC(OC6OC(C(=O)O)C(OC7OC(CO)C(O)C(O)C7O)C(O)C6OC6OC(CO)C(O)C(O)C6O)C(C)(CO)C5CCC43C)C2CC1(C)C (stereo not drawn) [Beta-Escin] | 90.1 | 93.2
33 | Cc1c(Cl)cccc1Nc1ccccc1C(=O)O [Tolfenamic acid] | 83.6 | 90.8
34 | COc1cc(N)c(Cl)cc1C(=O)NC1CCN(CCCOc2ccc(F)cc2)CC1OC (stereo not drawn) [Cisapride] | 95.9 | 96.7
35 | COc1ccccc1N1CCN(CCCNc2cc(=O)n(C)c(=O)n2C)CC1 [Urapidil hydrochloride] | 75.6 | 48.5 (active)
36 | CCOC(=O)[C@H](CCc1ccccc1)N[C@@H](C)C(=O)N1Cc2ccccc2C[C@H]1C(=O)O [Quinapril HCl] | 98.4 | 98.4
